# Measurements as given in the supplement of paper PMC9844399.
# Counter-ions that a name gives are not always drawn.
# Tested on: HeLa
# Experiment: nuclear count per well, robust Z-score vs DMSO; higher = more cells (less toxicity)
# Details: 10 µM; 6 h
# 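Throughout, for MALAT1 nuclear FISH intensity, robust Z-score vs DMSO: High-content confocal imaging of branched-DNA amplified FISH in 384-well plates, Hoechst-defined nuclei, score is well value minus plate DMSO median over DMSO robust SD, four wells per compound.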
# 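Throughout, for nuclear count per well, robust Z-score vs DMSO: Hoechst-stained nuclei counted by automated confocal imaging of four fields per well in 384-well plates, with the robust Z-score based on the per-plate DMSO median and robust SD.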
row,Compound,nuclear count per well
1,CC(C)c1nc(N(C)S(C)(=O)=O)nc(-c2ccc(F)cc2)c1/C=C/[C@@H](O)C[C@@H](O)CC(=O)O [Rosuvastatin calcium],-0.0282
2,O=C(O)CCNC(=O)c1ccc(/N=N/c2ccc(O)c(C(=O)O)c2)cc1 [Balsalazide],-0.471
3,CCCCC[C@H](O)/C=C/[C@H]1C=CC(=O)[C@@H]1CCCCCCC(=O)O [Prostaglandin A1],-0.218
4,NCC[C@H](O)C(=O)N[C@@H]1C[C@H](N)[C@@H](O[C@H]2O[C@H](CN)[C@@H](O)[C@H](O)[C@H]2O)[C@H](O)[C@H]1O[C@H]1O[C@H](CO)[C@@H](O)[C@H](N)[C@H]1O [Amikacin Disulfate],-0.373
5,Oc1ccc(C2CNCCc3c2cc(O)c(O)c3Cl)cc1 (stereo unspecified) [Fenoldopam Mesylate],-1.24
6,COCCCCCCCCCCCC(=O)O [12-Methoxydodecanoic acid],0.27

# Tested on: HeLa
# Experiment: MALAT1 nuclear FISH intensity, robust Z-score vs DMSO; higher = more nuclear MALAT1 lncRNA, active = -3 or less
# Details: 10 µM; 6 h
row,Compound,MALAT1 nuclear FISH intensity
1,CCNC(=O)CCC/C=C\C[C@@H]1[C@@H](/C=C/[C@@H](O)CCc2ccccc2)[C@H](O)C[C@@H]1O [Bimatoprost],0.451 (inactive)
2,COc1cc(NC(C)CCCN)c2ncccc2c1 (stereo unspecified) [Primaquine Phosphate],-0.684 (inactive)
3,Clc1ccccc1C(c1ccccc1)(c1ccccc1)n1ccnc1 [Clotrimazole],-0.32 (inactive)
4,"CCCCC/C=C\C/C=C\CC1OC1C/C=C\CCCC(=O)O (stereo unspecified) [8,9-Epoxyeicosatrienoic acid]",0.155 (inactive)
5,C#CCCCCCCCCCCCCCCCC(=O)O [17-Octadecynoic acid],-0.883 (inactive)
6,Cc1onc(-c2ccccc2)c1C(=O)N[C@@H]1C(=O)N2[C@@H]1SC(C)(C)[C@@H]2C(=O)O [Oxacillin sodium salt monohydrate],1.4 (inactive)
7,Nc1nc(=O)[nH]cc1F [Flucytosine],-0.522 (inactive)
8,C[C@]12CC[C@@H]3c4ccc(OS(=O)(=O)O)cc4CC[C@H]3[C@@H]1CCC2=O [Estropipate],0.478 (inactive)
9,Cc1[nH]c2ccccc2c1CCNC(=O)c1ccccc1F,-0.887 (inactive)
10,CC(=O)NC[C@H]1CN(c2ccc(N3CCOCC3)c(F)c2)C(=O)O1 [Linezolid],-1.13 (inactive)
11,NC[C@H]1O[C@H](O[C@H]2[C@H](O)[C@@H](O[C@H]3O[C@H](CO)[C@@H](O)[C@H](N)[C@H]3O)[C@H](N)C[C@@H]2N)[C@H](O)[C@@H](O)[C@@H]1O [Kanamycin Sulfate],-0.497 (inactive)
12,CC(CCc1ccccc1)NCC(O)c1ccc(O)c(C(N)=O)c1 (stereo unspecified),-0.391 (inactive)
13,CN(C)C(=N)NC(=N)N,0.0968 (inactive)
14,COc1ccc(CCCOC(Cn2ccnc2)c2ccc(OC)cc2)cc1 (stereo unspecified),-0.276 (inactive)
15,C=C1O[C@@](CO)(n2cnc3c(N)ncnc32)[C@H](O)[C@@H]1O [Decoyinine],0.453 (inactive)
16,O=C(NCCCNc1nc(Nc2cccc(CN3CCOCC3)c2)ncc1C1CC1)C1CCC1,-1.71 (inactive)
17,CC(=O)N[C@@H](CSC/C=C(\C)CC/C=C(\C)CCC=C(C)C)C(=O)O [Acetyl (N)-s-farnesyl-l-cysteine],-0.508 (inactive)
18,CNC(=O)c1cc(Oc2ccc(NC(=O)Nc3ccc(Cl)c(C(F)(F)F)c3)c(F)c2)ccn1 [Regorafenib (BAY 73-4506)],-0.123 (inactive)
19,O=C(O)CCCc1ccccc1 [Sodium Phenylbutyrate],1.1 (inactive)
20,CC1CNc2c(cccc2S(=O)(=O)N[C@@H](CCCNC(=N)N)C(=O)N2CC[C@@H](C)C[C@@H]2C(=O)O)C1 (stereo partly specified) [Argatroban],-1.05 (inactive)
21,CC(C(=O)O)c1ccc(-c2ccccc2)c(F)c1 (stereo unspecified) [Flurbiprofen],0.0689 (inactive)
22,CCCCC(C)(O)C/C=C/[C@H]1[C@H](O)CC(=O)[C@@H]1CCCCCCC(=O)OC (mixture of isomers) [Misoprostol],-2.26 (inactive)
23,COc1cc2nccc(Oc3ccc(NC(=S)NC(=O)c4ccccc4C)cc3)c2cc1OC [PDGFR Tyrosine Kinase Inhibitor V],-0.824 (inactive)
24,Cc1ccc(NC(=O)c2ccc(CN3CCN(C)CC3)cc2)cc1Nc1nccc(-c2cccnc2)n1 [Imatinib mesylate],0.735 (inactive)
25,CN(C)CCc1c[nH]c2ccc(C[C@H]3COC(=O)N3)cc12 [Zolmitriptan],-0.715 (inactive)
